# Most compounds without a hit are left out; they make up all but 2.1% or so of the library.
# Casp6 inh: inhibitors of human caspase-6. AID 686996. inhibition, % at 12.5 µM. purified caspase-6, Z-VEID-R110 cleavage fluorescence. P55212. 350,000 compounds, 0.53% hits;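 active = mean inhibition across replicates at least about 35%, with every replicate also reaching that limit, limit read from the data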;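 note: 0% = median of neutral control wells and 100% = no fluorescence left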
# Target sequence (P55212 24-179 limits assumed): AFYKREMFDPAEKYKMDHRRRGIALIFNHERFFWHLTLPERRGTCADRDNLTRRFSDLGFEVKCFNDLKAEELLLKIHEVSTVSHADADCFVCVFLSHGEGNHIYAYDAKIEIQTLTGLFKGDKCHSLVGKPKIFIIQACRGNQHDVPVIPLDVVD
# Target sequence (P55212 194-293 limits assumed): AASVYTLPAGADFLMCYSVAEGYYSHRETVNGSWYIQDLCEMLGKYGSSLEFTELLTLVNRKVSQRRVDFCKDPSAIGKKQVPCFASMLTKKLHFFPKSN
# SIRT5 block: sirtuin-5 (human) deacylase inhibition; Q9NXA8; Purified SirT5, succinyl-peptide AMC, trypsin-coupled fluorescence; AID 652115; 330,000 compounds, 1.1% hits; inhibition, % at 15 µM; in the data active = inhibition above about 15%
# Target sequence (Q9NXA8 whole entry, looked up): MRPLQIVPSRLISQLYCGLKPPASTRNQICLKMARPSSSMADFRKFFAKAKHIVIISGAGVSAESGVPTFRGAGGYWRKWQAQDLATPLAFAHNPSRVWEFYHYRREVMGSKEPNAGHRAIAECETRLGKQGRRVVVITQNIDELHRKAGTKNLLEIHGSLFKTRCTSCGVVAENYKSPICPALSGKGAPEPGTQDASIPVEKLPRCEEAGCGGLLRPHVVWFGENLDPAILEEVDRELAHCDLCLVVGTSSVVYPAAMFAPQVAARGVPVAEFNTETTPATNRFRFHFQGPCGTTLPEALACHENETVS
# ARNT-TACC3 inh: ARNT/TACC3 interaction disruption; inhibition, % at 9.99 µM; AlphaScreen His-ARNT PAS-B/GST-TACC3 binding, luminescence; TACC3 fragment carries E629A point mutation; AID 623870; 390,000 compounds, 0.66% hits;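 active = mean inhibition of replicates at least 50% and at least half of replicates each reaching 50%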;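 note: 0% = complete ARNT plus TACC3 wells and 100% = ARNT alone without TACC3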
# PfHsp90 set2: growth inhibition of yeast expressing Plasmodium Hsp90; S. cerevisiae expressing PfHsp90, BacTiter-Glo ATP, 48 h; yeast lacking PDR1 and PDR3 efflux regulators; inhibition, % at 9.4 µM; 310,000 compounds, 0.32% hits; AID 504621;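 active = every replicate shows inhibition above about 80%, whatever the replicate mean, limit read from the data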;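 note: 0% = DMSO neutral controls and 100% = 20 µM radicicol positive controls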
# NSD2 HMT inh: NSD2 (human) methyltransferase inhibition; NSD2 peptide methylation, AlphaScreen, 120 min; inhibition, % at 12.5 µM; 310,000 compounds, 0.54% hits; AID 743445; in the data active = inhibition above about 50%
# * hit, by the source's call; · = no result shown; + = active, no number; ! = a repeat was not active.
SMILES,Casp6 inh,SIRT5 block,ARNT-TACC3 inh,PfHsp90 set2,NSD2 HMT inh
N#C/C(=C/c1ccc(N2CCCCCC2)o1)c1ccc(Cl)cc1,·,·,-3,104*,0
CCC(=O)N(C)C[C@@H]1Oc2ncc(-c3ccc(C(=O)N(C)C)cc3)cc2C(=O)N([C@H](C)CO)C[C@H]1C,-2,-2,-12,·,·
Cc1nc2ncccn2c1-c1csc(NCc2ccco2)n1,·,·,-1,·,1
COc1ccccc1NC(C)=O,·,·,1,4,4
CC12CCC(=O)N1C(C(=O)Nc1nc(-c3ccc(F)cc3)cs1)CS2 (centres undefined),18,-3,1,-23,-7
C[C@@H]1CCCCO[C@H](CN(C)C(=O)CCC(F)(F)F)[C@@H](C)CN([C@H](C)CO)C(=O)c2cc(NC(=O)Nc3ccc4c(c3)OCO4)ccc2O1,2,6,4,·,·
C[C@H](CO)N1C[C@H](C)[C@H](CN(C)S(=O)(=O)c2cccs2)OCCCC[C@H](C)Oc2ccc(NC(=O)Nc3ccccc3)cc2C1=O,1,5,-8,·,·
COc1ccc(NS(=O)(=O)c2cc(NC(=O)c3ccccc3)ccc2N2CCOCC2)cc1,1,-2,-4,27,-4
CCCC(=O)Nc1ccc2c(c1)C(=O)N(C)C[C@H](OC)[C@H](C)CN(Cc1ccccc1F)[C@H](C)CO2,-2,-7,-9,·,·
Cc1cccc(-c2ccc([C@H]3[C@@H](CO)N4C(=O)CN(S(=O)(=O)c5cccc(F)c5)C[C@@H]34)cc2)c1,-3,17*,·,·,·
COc1ccc(C(=O)N/N=C/c2ccccn2)cc1OC,5,2,41,3,-4
COc1ccc(-n2nnnc2SCC(=O)c2ccc3c(c2)OCCO3)c(OC)c1,1,27*,2,-2,-2
C[C@@H]1CN([C@@H](C)CO)C(=O)Cc2cc(NC(=O)Cc3cn(C)c4ccccc34)ccc2O[C@@H]1CN(C)Cc1ccc(-c2ccccc2)cc1,2,15*,·,·,·
COc1ccc([N+](=O)[O-])cc1NC(=O)CCN1CCN(C)CC1,-10,0,-4,-31,1
C[C@H](CO)N1C[C@H](C)[C@H](CN(C)Cc2ccc3c(c2)OCO3)OCCCC[C@H](C)Oc2ccc(NC(=O)Nc3ccc(C(F)(F)F)cc3)cc2C1=O,2,-9,46*,·,·
O=C(NCC1(N2CCCCC2)CCCCC1)c1ccc(NS(=O)(=O)c2ccccc2)cc1,-1,0,+,-6,0
O=C(N[C@@H]1CC[C@@H](CC(=O)N2CCCCC2)O[C@H]1CO)c1cccc(F)c1,-5,3,-3,·,·
CCC(=O)N(C)C[C@H]1Oc2ncc(C#CCc3ccccc3)cc2C(=O)N([C@@H](C)CO)C[C@@H]1C,1,-1,-4,·,·
C[C@@H]1CN([C@@H](C)CO)C(=O)c2cc(Br)cnc2O[C@H]1CN(C)C(=O)c1ccccc1F,0,15*!,-12,·,·
CCC(=O)N1CCCCN2[C@H](CO)[C@H](c3ccc(C#Cc4ccccc4F)cc3)[C@@H]2C1,-2,-2,-3,·,·
O=C(N/N=C\c1ccncc1)c1ccccc1O,1,-1,5,32,0
Cc1ccc(CNc2ccc(O)cc2)cc1,·,·,24*,28,·
O=C(CCS(=O)(=O)c1ccccc1)Nc1nc(-c2ccccn2)cs1,1,-1,65*,-10,·
O=C(NCC[C@@H]1CC[C@H](NC(=O)C2CC2)[C@H](CO)O1)c1cc(Cl)cc(Cl)c1,-1,38*,-6,·,·
O=C(CCN1CCCCC1)NCC[C@@H]1CC[C@@H](NS(=O)(=O)c2cccc(F)c2)[C@@H](CO)O1,-7,2,-3,·,·
SMILES,Casp6 inh,SIRT5 block,ARNT-TACC3 inh,PfHsp90 set2,NSD2 HMT inh
CC=Cc1ccc2n(c1=O)C[C@H]1[C@H](CO)[C@@H](C(=O)NC3CCC3)[C@@H]2N1Cc1ccncc1 (mixture of isomers),-2,-14,·,·,·
CC1CN(Cc2c(O)ccc3c2oc(=O)c2ccccc23)CC(C)O1 (centres undefined),12,3,9,-6,98*
CCN(CC)CCCN(Cc1cc2cc3c(cc2[nH]c1=O)OCO3)C(=O)Nc1ccccc1OC,·,·,11,22,8
COc1ccc(S(=O)(=O)Nc2ccc3c(c2)C(=O)N([C@@H](C)CO)C[C@H](C)[C@@H](CN(C)S(=O)(=O)c2ccccc2)OCCCC[C@@H](C)O3)cc1,·,21*,·,·,·
COc1ccc(C#Cc2ccc3c(c2)O[C@@H](CN(C)S(=O)(=O)c2ccccc2F)[C@H](C)CN([C@@H](C)CO)S3(=O)=O)cc1,·,4,18,·,·
COc1cc2nc(Nc3ccc(C)c(C)c3)nc(N)c2cc1OC,-6,5,50*,4,3
COc1ccccc1OCC(=O)NCc1cccs1,·,·,45*,-6,9
CCCc1cc(=O)oc2cc(OCc3ccc(C(=O)O)cc3)ccc12,3,-17,-11,109*,-3
COc1ccccc1CNC(=O)C[C@@H]1CC[C@H]2[C@@H](COC[C@@H](O)CN2Cc2cccc(-c3ccncc3)c2)O1,1,1,7,·,·
Cc1ccc2nc(/C(C#N)=C\c3ccc([N+](=O)[O-])o3)[nH]c2c1,·,·,-12,105*,·
CC1(C)NC(=O)N(CCOCCOc2ccccc2-c2ccccc2)C1=O,1,26*,-38,-18,-12
COc1ccc(S(=O)(=O)n2cnc3ccccc32)cc1OC,62*,6,-3,-34,-1
Oc1ccccc1/C=N/Nc1nn[nH]n1,3,-1,72*,2,-43
Cc1cc(C)n(-c2ccc([N+](=O)[O-])cc2-c2nn[nH]n2)n1,-3,-3,-6,2,23
O=C(c1cc(-c2ccc(Cl)cc2)on1)N1CCCCCC1,-4,-1,0,7,0
CC(=O)Nc1ccc2c(c1)C(=O)N(C)[C@H]1CC[C@H](CC(=O)Nc3cn(C)nc3C)O[C@H]1CO2,0,0,3,·,·
Cc1ccc(C(C)C)c(OCCCCN2CCNCC2)c1,-4,18*,5,16,5
Cc1onc(-c2ccccc2)c1C(=O)N(Cc1ccco1)Cc1cccs1,47*,0,-1,36,0
CC1=NN(c2ccc(C)c(C)c2)C(=O)/C1=C\C=C\c1ccc([N+](=O)[O-])o1,47*,-1,-4,7,3

# From PubChem BioAssay
